# TrxR1 substrate: qHTS Assay for Substrates of Mammalian Selenoprotein Thioredoxin Reductase 1 (TrxR1): qHTS. AID 588456, 2011. purified TrxR1 substrate turnover, NADPH consumption readout. 390,000 compounds, 0.01% hits. Potency, µM (doses to about 114 µM), for inactives: top-dose activity change, negative = substrate turnover. Thioredoxin reductase 1, cytoplasmic (Rattus norvegicus), O89049; further: nearly all actives have a fitted effect of over 50% in size
#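 Rat TrxR1, dispensed at 90 nM, was prereduced with 400 uM NADPH (final) for 5 min at ~22 deg C, then incubated with compound 15 min before 400 uM selenite. A first-read NADPH fluorescence drop versus no-compound background flagged substrates.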
# rTrxR1 inhibitor: qHTS Assay for Inhibitors of Mammalian Selenoprotein Thioredoxin Reductase 1 (TrxR1): qHTS; AID 588453, 2011; Potency, µM (titrated, usually from 114 µM), for the others: at the highest dose activity change, negative = inhibition, hits mostly inhibitors; recombinant rTrxR1, NADPH fluorescence consumption, selenite substrate; Thioredoxin reductase 1, cytoplasmic (Rattus norvegicus), O89049; 390,000 compounds, 1% hits; further: nearly all actives have a fitted effect of over 65% in size
#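 Rat TrxR1 (90 nM in the dispensed reagent) was pre-reduced with 400 uM NADPH for 5 min at room temperature, then incubated with compound for 15 min. After 400 uM selenite was added, NADPH fluorescence (Ex 340/Em 450 nm) was followed for 8 min.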
# GALK inhibitor: qHTS Assay for Inhibitors of Human Galactokinase (GALK) | Potency, µM (highest dose often 57.5 µM), inactives show top-dose activity change, negative = inhibition, usual class: inhibitors | P51570 | Purified GALK, Kinase-Glo residual ATP luminescence | AID 1868, 2009 | 270,000 compounds, 0.007% hits
# Target sequence (P51570 whole entry, looked up): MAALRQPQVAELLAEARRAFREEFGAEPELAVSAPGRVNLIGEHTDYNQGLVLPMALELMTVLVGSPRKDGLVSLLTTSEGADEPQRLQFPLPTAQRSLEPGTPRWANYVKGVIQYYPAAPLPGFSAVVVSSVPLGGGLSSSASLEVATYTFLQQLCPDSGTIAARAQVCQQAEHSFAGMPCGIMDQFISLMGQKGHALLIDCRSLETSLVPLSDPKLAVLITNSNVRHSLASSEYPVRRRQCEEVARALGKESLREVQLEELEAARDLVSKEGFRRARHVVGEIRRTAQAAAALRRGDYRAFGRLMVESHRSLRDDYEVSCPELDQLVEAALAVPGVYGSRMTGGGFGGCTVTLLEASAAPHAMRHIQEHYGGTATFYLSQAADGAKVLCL
#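 Kinase-Glo Plus luminescence measured ATP left after a 1 h room-temperature reaction. The reaction used 5 nM GALK, 100 uM galactose and 35 uM ATP at pH 8.0 (20 mM HEPES, 5 mM MgCl2, 60 mM NaCl, 1 mM DTT, 0.01% BSA).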
# NPSR antagonist: qHTS Assay for Antagonists of the Neuropeptide S Receptor: cAMP Signal Transduction; AID 1461, 2008; 220,000 compounds, 1% hits; CHO-NPSR cells, cAMP TR-FRET, antagonist mode; Potency, µM (series often up to 38.3 µM), without a hit: top-dose activity change, negative = inhibition, most hits filed as inhibitors; further: nearly all actives have a fitted effect of over 50% in size
# Starred values were filed as active, the others as inactive; u = inconclusive; x = no result shown; ! = a repeat was not active; [ ] = remark or other dose. A selection: hits, their analogues and other compounds. The true share with any hit is near 1.2%. The call rests on the fitted dose curve; in most records, active means well fitted curve in the direction sought with a large enough effect; inconclusive means small, poorly fitted or top-dose-only effect, or another doubt; inactive means no such curve, though single readings can be large; an effect the other way counts as inactive or inconclusive. On the % scale 0 is the no-effect control and ±100 the full control effect; potency means the concentration at half of the fitted maximal effect.
SMILES,TrxR1 substrate,rTrxR1 inhibitor,GALK inhibitor,NPSR antagonist
O=C1C2C3C=CC(CO)(O3)C2C(=O)N1c1ccccc1-c1ccccc1 (stereo unspecified),8%,0.89µM*,0%,6.3µM*
Cc1ccc(/C=C2\CCC3=C2OC(N)=C(C#N)C3c2ccc(C)cc2)cc1 (stereo unspecified),-9%,50µM*,3%,-6%[46.1 µM]
O=C(NCc1ccc2c(c1)OCO2)c1nc(S(=O)(=O)Cc2ccccc2)ncc1Cl,3%,11µM*,-3%,x
CC1CCN(C(=O)Cn2cc(SCC(=O)Nc3ccccc3C(F)(F)F)c3ccccc32)CC1,-7%,7%,x,x
Cc1ccc(-n2c(C)cc(C3N=C(N)Nc4nc5ccccc5n43)c2C)c(C)c1 (stereo unspecified),6%,14%,-1%,10µM*
O=C(CCCn1c(=O)[nH]c2ccccc2c1=O)N1CCN(c2ccccc2)CC1,2%[57.1 µM],7%[57.1 µM],x,x
O=C(CC(C(=O)O)c1ccc(Cl)cc1)c1ccccc1 (stereo unspecified),-1%,10%,1%,-7%
COc1ccc(-c2c(C3C4C=CCCC4(C)C(=O)N3Cc3ccccc3)ccc3ccccc23)cc1 (stereo unspecified),0%,14%,x,x
C/C=C/C=C\C(=O)Nc1cccc(C2=NOC3(C2)C[C@@H](C(N)=O)N(C(=O)/C(C)=C/C)C3)c1 (stereo partly specified),2%[57.1 µM],11µM*,4%,22%
O=C(CN1CCN(S(=O)(=O)c2ccc(F)cc2)CC1)c1ccc(O)c(O)c1,-11%[57.1 µM],-66%,0%,-4%
O=C(COC(=O)c1ccc([N+](=O)[O-])o1)Nc1ccc(F)cc1,0%,25µM*,x,x
COC(=O)C1(C)NC(c2ccc(Cl)cc2)C2C(=O)N(c3ccccc3)C(=O)C21 (stereo unspecified),-2%,17%,-9%,x
COc1cccc(C2C(C(=O)c3cc4ccccc4o3)=C(O)C(=O)N2CCN2CCOCC2)c1 (stereo unspecified),2%[57.1 µM],u,-2%,x
CC(C)NC(=O)c1cc(-c2ccco2)nn1-c1ccc(Cl)cc1,4%,20µM*,-1%,-28%[46.1 µM]
C=C1C(=O)O[C@@H]2[C@H]3O[C@]3(C)CC/C=C(\C)CC[C@@H]12,1%,56µM*,x,x
CN(C)c1ccc(/C=C/c2ccnc3ccccc23)cc1,10%[0.0914 µM],1%,x,x
CCN1C(=O)[C@H]2[C@@H](c3ccc(-c4ccc(OC)cc4)c(OC)c3)N3CCCC[C@@]3(C(=O)OC)[C@H]2C1=O,1%,11%,x,x
CC(C)C[C@H](NC(=O)c1nc[nH]c1C(=O)N[C@@H](CCCCNC(=O)OC(C)(C)C)C(=O)OC(C)(C)C)C(=O)OC(C)(C)C,-20%,-15%,3%,10µM*
CC1CCN(c2ccccc2NC(=S)NC(=O)c2ccc(-c3cccc([N+](=O)[O-])c3)o2)CC1,-5%,-23%,0%,-5%[46.1 µM]
COc1ccc(CCNC(=O)c2nn(-c3ccc(C)cc3)c(=O)c3c2c2ccccc2n3C)cc1OC,1%,9%,x,x
CCc1noc(-c2ccc(NCc3ccccc3)c([N+](=O)[O-])c2)n1,-8%,4%,x,x
COc1ccc(CNC(=O)c2nc(S(=O)(=O)Cc3ccccc3)ncc2Cl)cc1,-4%,3.2µM*!,-8%,x
CC(C)C[C@H](NC(=O)c1nc[nH]c1C(=O)NCCCCCNC(=O)OC(C)(C)C)C(=O)OC(C)(C)C,-11%,2%,-1%,u
CCN1CCN(C(c2ccccc2F)c2c(O)cc(C)n(CCOC)c2=O)CC1 (stereo unspecified),5%[57.1 µM],u,x,x
COC(=O)c1ccc(NCc2c(O)ccc(O)c2Br)cc1Cl,-9%,32µM*,x,x
SMILES,TrxR1 substrate,rTrxR1 inhibitor,GALK inhibitor,NPSR antagonist
CCOc1ccccc1NC(=O)c1nc(S(=O)(=O)Cc2cccc(C)c2)ncc1Cl,-9%,7.1µM*,1%,x
N#C/C(=C\c1ccc(N2CCOCC2)o1)C(=O)NCC1CCCO1 (stereo unspecified),-30%,u,0%,24%
CCOC(=O)c1sc(NC(=O)C(C)Sc2nc(-c3ccccc3)cc(C(F)(F)F)n2)c(C(=O)OC)c1C (stereo unspecified),0%,10%,x,x
COC(=O)c1c(NC(=O)/C=C/C(=O)O)sc(C)c1-c1ccc(C)cc1,-4%[57.1 µM],-3%[57.1 µM],-5%,-50%
CC1Cn2c(C(=O)NCc3cccc(Br)c3)cc3cccc(c32)S1 (stereo unspecified),13%,12%,x,x
CS(=O)(=O)c1ccc(C(=O)OCC(=O)NC(=O)C2COc3ccccc3O2)cc1[N+](=O)[O-] (stereo unspecified),-1%,8.9µM*,x,x
CC(=O)N=c1sc2nc3ccccc3nc2n1N(C(C)=O)C(C)=O,10%,40µM*,-2%,13µM*
COc1cccc(CNc2cccc(C(F)(F)F)c2)c1O,-12%,-14%,0%,-14%
CCCC(=NCCc1c(C)[nH]c2ccccc12)C1=C(O)CC(c2ccccc2)CC1=O (stereo unspecified),0%,4%,1%,-58%
CS(=O)(=O)c1ncc(Cl)c(C(=O)N2CCN(c3cccc(Cl)c3)CC2)n1,1%,0.89µM*,x,x

# Screening data from PubChem BioAssay.
